Rab9 prom act: activators of Rab9 promoter; Huh7 Rab9 promoter-luciferase reporter, luminescence, 24 h; Potency, µM (series often up to 9.22 µM), usual class: activators; 2.8% of 320,000 active; note: nearly all actives have a fitted effect of over 60% in size
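Huh7 reporter line, Rab9 promoter upstream of luciferase. Compound exposure 24 h at 37 °C in reduced-serum medium with 10% FBS. Read-out: luminescence.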
SMN2 splice enh: enhancers of SMN2 splice variant expression | HEK293 SMN2-luciferase splicing reporter, luminescence, 30-36 h | Potency, µM (doses to about 46.1 µM), most hits filed as activators | 2.8% of 210,000 active | AID 1458; note: nearly all actives have a fitted effect of over 55% in size
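qHTS luciferase splicing reporter: luminescence rises when SMN2 exon 7 is included in transfected HEK293 cells. Compound exposure lasted 30-36 h at 37C, with 4.5 mM final sodium butyrate as control, followed by a ONE-Glo read.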
NPC1 promoter act: activators of NPC1 promoter; AID 485313; Huh7 NPC1 promoter luciferase reporter, 24 h; Potency, µM (series often up to 9.22 µM), most hits filed as activators; 2.4% of 320,000 active; note: nearly all actives have a fitted effect of over 60% in size
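In 1536-well qHTS, Huh7 cells harboring an NPC1 promoter–luciferase construct received compound for 24 h; activation was quantified by luminescence following luciferase reagent addition.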
FLuc modulator: firefly luciferase modulation, counter-screen for miR-21 project | 6.9% of 360,000 active | Potency, µM (titrated, usually from 57.5 µM), actives largely listed as inhibitors | AID 588342 | purified FLuc, Km substrates, luminescence inhibition; note: nearly all actives have a fitted effect of over 55% in size
Target sequence (P08659 whole entry, looked up): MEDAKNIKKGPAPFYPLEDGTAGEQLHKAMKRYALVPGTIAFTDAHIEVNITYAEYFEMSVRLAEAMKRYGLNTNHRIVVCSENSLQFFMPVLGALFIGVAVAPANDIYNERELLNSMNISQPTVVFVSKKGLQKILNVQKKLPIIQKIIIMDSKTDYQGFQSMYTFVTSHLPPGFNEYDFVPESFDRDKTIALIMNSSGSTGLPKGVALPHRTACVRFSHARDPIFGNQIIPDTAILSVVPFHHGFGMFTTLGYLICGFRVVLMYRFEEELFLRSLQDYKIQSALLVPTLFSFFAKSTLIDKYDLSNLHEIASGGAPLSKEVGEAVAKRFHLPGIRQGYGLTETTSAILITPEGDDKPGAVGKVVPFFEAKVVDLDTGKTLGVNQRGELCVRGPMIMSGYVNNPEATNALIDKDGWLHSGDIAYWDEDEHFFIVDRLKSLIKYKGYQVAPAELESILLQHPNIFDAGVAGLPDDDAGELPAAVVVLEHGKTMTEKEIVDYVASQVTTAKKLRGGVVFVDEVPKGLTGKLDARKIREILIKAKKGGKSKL
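Purified P. pyralis luciferase, 10 nM final, with Km-level 10 uM D-luciferin and 10 uM ATP in 50 mM Tris acetate pH 7.5, 10 mM Mg acetate, 0.01% Tween-20, 0.05% BSA; 6-point qHTS titration about 60 µM downward; luminescence read.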
ELG1 repair inh: blocks ELG1-dependent DNA repair in HEK293T cells. 2.3% of 330,000 active. Potency, µM (doses to about 46.1 µM), hits mostly inhibitors. HEK293T ELG1-luciferase reporter, luminescence, 16 h; DNA damage induced by 5-fluorouridine; note: nearly all actives have a fitted effect of over 55% in size
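Luminescence from the luciferase reporter, measured 30 min after ONE-Glo reagent at room temperature, was the read-out. Beforehand, 2,000 cells per well were exposed for 16 hr at 37 °C to 5-fluorouridine together with compound or vehicle.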
ELG1 genotox: inducers of genotoxicity in HEK293T ELG1-luciferase cells | HEK293T ELG1-luciferase reporter, luminescence, 16 h | Potency, µM (titrated, usually from 46 µM), most hits filed as activators | 1.3% of 330,000 active; note: nearly all actives have a fitted effect of over 60% in size
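Reporter readout depends on ELG1 protein level, which increases with genetic stress. After 16 hr compound exposure at 37 °C, luciferase activity was quantified using ONE-Glo.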
Numbers stand for hits; - = inactive; ? = inconclusive; . = no result given. An excerpt weighted towards active compounds, which were near 9.2% of everything screened. Calls come from the whole dose curve; as a rule, active = well fitted curve in the direction sought with a large enough effect; inconclusive = small, poorly fitted or top-dose-only effect, or another doubt; inactive = no such curve, though single readings can be large; an effect the other way counts as inactive or inconclusive.

SMILES	Rab9 prom act	SMN2 splice enh	NPC1 promoter act	FLuc modulator	ELG1 repair inh	ELG1 genotox
Cc1ccc(NC(=O)Nc2cccs2)cc1	2.24µM	15.8µM	2.82µM	2.39µM	?	-
Oc1ccc(Cl)cc1C=Nc1ccccc1Br	-	-	-	-	-	-
Cc1csc(SCC(=O)Nc2sccc2C(N)=O)n1	?	13µM	?	?	?	?
CCC(C)NC(=O)c1ccc2c(Cl)c3c(nc2c1)CCC3 (stereo not given)	2.51µM	.	2.82µM	4.78µM	?	?
O=C(/C=C/c1ccccc1)/C=C/c1ccccc1	-	-	-	3.38µM	?	-
CNC(=O)c1ccc(NC(=O)c2nsc3ccccc23)cc1	.	2µM	.	1.5µM	.	.
O=C(CSc1ccc(-c2nc3ccccc3[nH]2)cn1)Nc1ccc(S(=O)(=O)N2CCCC2)cc1	-	-	-	4.8µM	-	-
COCCNS(=O)(=O)c1cc(F)ccc1OC	-	3.2µM	-	-	-	-
COC(=O)c1c(NC(=O)CN2CCCc3ccccc32)sc(C)c1C	-	-	-	-	-	-
O=C(O)c1cccc(Nc2nc(-c3cc4ccccc4oc3=O)cs2)c1	?	.	2.8µM	6µM	?	?
CCOC(=O)C1CCN(c2c(Nc3ccc4c(c3)OCCO4)c(=O)c2=O)CC1	-	-	-	21µM	?	?
CCOC(=O)c1cc(=O)n2c(nc3ccccc32)[nH]1	?	.	-	24µM	?	-
COc1ccc(/C=C/c2nnc(NC(=O)COc3ccccc3)s2)cc1	-	.	-	-	-	-
COc1ccc2nc(N3C(=O)/C(=C/c4ccc(Cl)cc4)NC3=S)sc2c1	-	-	-	17µM	-	-
CC1CCc2c(sc3ncnc(NCCN4CCOCC4)c23)C1 (stereo not given)	-	.	-	-	-	-
O=C(CCCN1C(=O)/C(=C/c2ccccc2)SC1=S)Nc1ccc(C(=O)O)c(O)c1	-	.	-	12µM	-	-
CCOc1ccc(N2CC(C(=O)N3CCCC3)CC2=O)cc1 (stereo not given)	-	.	-	-	-	-
CC(=O)Nc1ccc(S(=O)(=O)N2CCC(n3c(C(F)(F)F)nc4cccnc43)CC2)cc1	.	.	.	-	.	.
Cc1cc(Br)ccc1NC(=O)c1cc2c(=O)n(C)c3cc(Cl)ccc3c2s1	.	-	.	-	.	.
Cc1cccc(C(=O)Nc2ccc3c(c2)nc(C)n3C)c1	0.32µM	.	0.4µM	3µM	?	?
CCOC(=O)c1c(-c2cccs2)csc1NC(=O)c1ccncc1	-	-	-	-	?	-
Cc1cc(N(C)C)nc(Nc2ccccc2)n1	-	.	-	?	15µM	-
CN(Cc1ccc(C(C)(C)C)cc1)C(=O)C1CSC2(C)CCC(=O)N12 (stereo not given)	-	.	-	-	?	-
Cc1noc(C)c1COc1cccc(C(=O)Nc2ccccc2)c1	-	.	-	.	-	-
CCOC(=O)c1sc(NC(=O)c2ccc(C)o2)nc1C	-	12.6µM	-	6.01µM	?	5.8µM
SMILES	Rab9 prom act	SMN2 splice enh	NPC1 promoter act	FLuc modulator	ELG1 repair inh	ELG1 genotox
Cc1ccc(Sc2c(C=O)c3ccccc3n2C)cc1	-	-	-	-	5.8µM	-
Cc1cccc(NC(=O)c2cc(NC(=O)C3CCCCC3C(=O)O)ccc2N2CCOCC2)c1 (stereo not given)	-	.	-	21µM	?	-
O=C(Nc1cccc(O)c1)c1c(O)c2ccccc2[nH]c1=O	?	.	?	3.79µM	?	?
CC(OC(=O)c1ccc(Cl)c([N+](=O)[O-])c1)C(=O)N1CCN(Cc2ccccc2)CC1 (stereo not given)	-	.	-	-	-	-
O=C(O)Cn1c(=O)n(Cc2ccccc2)c2ccccc21	-	.	-	-	-	-
Cc1cc(C)n2cc(-c3ccc(Cl)cc3)c(C(=O)O)c2n1	2.51µM	12.6µM	2.82µM	?	?	16.4µM
CC1CN(C(=O)c2ccccc2OCc2ccc(Cl)cc2Cl)CC(C)O1 (stereo not given)	-	.	-	-	-	-
COC(=O)Cc1nnc(NC(=O)c2ccccc2)s1	-	.	-	-	-	-
CC(C)C(C(=O)O)N1C(=O)/C(=C/c2cccn2C)SC1=S (stereo not given)	-	-	-	21µM	-	-
Cc1oc2ncn(C)c(=O)c2c1C(=O)NCc1ccc(Cl)cc1	.	.	.	-	.	.
